In PubChem BioAssay AID1347416 (National Center for Advancing Translational Sciences (NCATS), 2020):
The campaign covered roughly 4,100 compounds. About 1,600 (39%) were called active. About 25% were inconclusive and are not listed. The list shows a part of the results. Unmarked numbers belong to inactive results. The call rests on the fitted dose curve; in most records, active means well fitted inhibition curve with a large enough effect; inconclusive means small, poorly fitted or top-dose-only effect; inactive means no such curve, though single readings can be large or run the other way.
On the % scale 0 is the no-effect control and ±100 the full control effect; potency means the concentration at half of the fitted maximal effect.

Experiment: qHTS Validation assay for Inhibitors of Plasmodium falciparum Dd2 growth in vitro; further: nearly all actives have a fitted effect of over 70% in size
Details: P. falciparum Dd2 in RBCs, SYBR Green growth, 72 h; series mostly up to 28.7 µM; activity change, negative = inhibition: at the top concentration
Description: Malaria, a parasitic disease spread to humans through the bite of a Plasmodium infected Anopheles mosquito, continues to be a global health burden affecting millions of people, with an estimated 228 million cases and 405,000 deaths in 2018. Concerns about safety and limitations of current antimalarial treatments strongly emphasize the need to develop new therapeutic options. The scarce number of chemotypes and validated drug targets with efficacy against the liver stage, have hindered development of new antimalarials. To address this, a chemoprophylactic drug discovery effort was conducted through a combined phenotypic high-throughput asexual blood stage and liver stage screen, providing a robust foundation to identify liver-stage active lead chemotypes. Compounds were initially screened against Plasmodium falciparum Dd2 strain parasites using a in vitro SYBRGreen-1 based 72 hr proliferation assay to identify novel chemotypes to advance to liver stage assays. NIH/NCATS Early Translation Branch Assay Submitter (PI): Anton Simeonov Ph.D.
[…] Assay Protocol: PROTOCOL TABLE (as described by Inglese et al., 2007) SEQUENCE No. (e.g., 1, 2, 3, etc.); PARAMETER (e.g., Cells, Incubation, Reagent, etc.); VALUE; DESCRIPTION SEQUENCE, Parameter, Description 1; Reagent; 3 uL complete malaria growth medium, 1536 TC treated Black clear bottom plate 2; Controls; 23 nL positive control artesunate (300 nM final) to column 1; Neutral control DMSO to columns 2-4 3; Compound; 23 nL of compounds in dose response concentration (29 uM to 0.5 nM final) 4; Reagent; 5 uL malaria infected red blood cells (2.5% hematocrit final, 0.3% parasitemia 5; Time; 72 hours at 37C (5% O2, 5% CO2, 90% N2; 95% Rh) 6; Reagent; 2 uL lysis buffer/SYBRGreen-1, 25 sec shake immediately following dispense 7; Time; ~16 hours at 37C (5% O2, 5% CO2, 90% N2; 95% Rh) 8; Detector; EnVision (PerkinElmer) bottom read at 485/14nm excitation and 535/25 nm emission NOTES (numbers refer to sequence above): 1; Complete Malaria Growth Media: 1X RPMI-1640 w/L-glutamine, 5.5g/L Albumax II, 367 uM Hypoxanthine, 25 mM HEPES, 0.25% Sodium Bicarbonate, 35 uM Gentamicin sulfate 2; Controls were added using the Kalypsis Pintool (Wako USA) equipped with 1536 pinhead 3; Compounds were added in a 7-point, titration with a high final concentration of 29 uM by Pintool from seven inter-plate titrations of library plates and two DMSO control plates at the beginning and end (see Yasgar et al., 2008). 4; Red blood cells infected with Plasmodium falciparum Dd2 parasites were used. 6; Lysis buffer: 20 mM Tris-HCl, 10 mM EDTA, 0.16% Saponin, 1.6% Triton-X, 10X SYBR Green. REFERENCE: Inglese J, Shamu CE, Guy RK. 2007. Reporting data from high-throughput screening of small-molecule libraries. Nat Chem Biol. doi:10.1038/nchembio0807-438 Yasgar A, Shinn P, Jadhav A, Auld D, Michael S, Zheng W, Austin CP, Inglese J, Simeonov A. 2008. Compound Management for Quantitative High-Throughput Screening. J Lab Autom 13:79-89. doi:10.1016/j.jala.2007.12.004
With CCCn1c2c(c(=N)c3c1CCC3)CCC2 the Potency was 13.3 µM (active). In the case of Cc1ccccc1NC(=O)Nc1ccc2nc(N3CCN(C)CC3)cc(C)c2c1, the Potency is reported as 1.5 µM (active). In the case of O=C(c1ccccc1F)N1CCC(Oc2ncccc2C(=O)N2CCCCC2)C1 (stereo not given), the “activity change, negative = inhibition” value is reported as 14.2%. In the case of COc1cc(OC)c(OC)cc1CN1CCc2nc(N(C)C)[nH]c(=O)c2CC1, the “activity change, negative = inhibition” value is reported as 3.94%. With COc1nc(N(C)S(=O)(=O)c2ccc(C)cc2)nc(C)c1Br the “activity change, negative = inhibition” value was 21.9%. With CC(C)(C)c1ccc(C(=O)N2CCN(Cc3cc(=O)n4nc(-c5ccccc5F)sc4n3)CC2)cc1 the “activity change, negative = inhibition” value was 19%. For Cc1ccc2c(c1)c(C(=O)N1CCC3(CCNC(=O)CC3)CC1)nn2C, the “activity change, negative = inhibition” value was 46.6%. In the case of OC(c1ccc(Cl)cc1)C(CN1CCOCC1)c1ccccc1 (stereo not given), the Potency is reported as 2.99 µM (active). With CC(=O)Nc1cccc(-c2cc(C(=O)NCc3c(C)cc(C)[nH]c3=O)c3c(c2)N(C(C)C)CCO3)c1 the Potency was 9.44 µM (active). With Cc1ccc(NC(=O)Cn2c(=O)n(-c3ccc(C)cc3)c(=O)c3ccc(C(=O)NCc4ccccc4Cl)cc32)cc1 the Potency was 5.31 µM (active). For Oc1ccccc1CN1CCOC[C@H]1c1ncc(-c2ccc(C(F)(F)F)cc2)[nH]1, the Potency was 4.85 µM (active). With COc1cccc(CN2CCc3nc(N4CCOCC4)[nH]c(=O)c3CC2)c1OC the “activity change, negative = inhibition” value was 1.69%. For COc1ccc(CN2CCC(CO)(CCCc3ccccc3)CC2)c(Cl)c1OC, the Potency was 8.41 µM (active). With CCN(CC)C(=O)[C@@H]1CCCN1[C@H](Cc1ccccc1)C(=O)NC the “activity change, negative = inhibition” value was 14.1% [at 43.1 µM]. For Cc1ccccc1NC(=O)Cn1c(=O)n(-c2ccccc2)c(=O)c2c1cc(C)n2C, the “activity change, negative = inhibition” value was 1.47%. In the case of CCCCN(C(=O)c1ccco1)c1nnc(-c2cc(OC)c(OC)c(OC)c2)s1, the Potency is reported as 2.99 µM (active). For COc1cc(CN2Cc3ccccc3C2)ccc1OCC(O)CN1CCOCC1 (stereo not given), the “activity change, negative = inhibition” value was 39.4%. In the case of O=C(CN1CCN(C(=O)c2ccco2)CC1)Nc1cc(C(F)(F)F)ccc1Cl, the Potency is reported as 7.5 µM (active). For O=C(COc1ccccc1)N[C@H]1CO[C@H]2[C@@H]1OC[C@@H]2n1nnnc1Oc1ccc2c(c1)OCO2, the “activity change, negative = inhibition” value was 28.9%. With CCOc1cc(CN2CCCC(N3CCN(c4ccc(F)cc4)CC3)C2)ccc1OC (stereo not given) the “activity change, negative = inhibition” value was -9.71%. With CCOc1cc(C2NC(=O)c3c(sc4c3CCN(C)C4)N2)ccc1OC(=O)c1ccccc1Cl (stereo not given) the “activity change, negative = inhibition” value was 28.3%. For COc1ncc(-c2cc3c(nc2OC)nc(CC2CC2)n3C)cn1, the “activity change, negative = inhibition” value was -9.43% [at 43.1 µM]. In the case of Cn1cnc(C(=O)NCC(=O)N2CCCCCNC(=O)CC2c2ccccc2)c1 (stereo not given), the “activity change, negative = inhibition” value is reported as 4.59%. For CC(=O)N1CCCc2cc(S(=O)(=O)N3CCCC(C(=O)Nc4ccc(C)c(C)c4)C3)ccc21 (stereo not given), the “activity change, negative = inhibition” value was -16.8%. For COc1ccc(C(=O)Nc2cc(-c3nc4ccccc4s3)ccc2OC)cc1, the “activity change, negative = inhibition” value was 21.4%. For CCN(CC(O)c1cccc(O)c1)C(=O)C12CC3CC(CC(C3)C1)C2 (stereo not given), the Potency was 4.73 µM (active). With CNS(=O)(=O)c1cn(CC(=O)N2CCN(c3ccc(C(C)=O)cc3)CC2)cc1S(=O)(=O)NC the “activity change, negative = inhibition” value was 41.4%. For O=C(NCCCN1CCCC1)c1ccc2c(c1)N(S(=O)(=O)c1ccccc1F)CC2, the Potency was 9.44 µM (active). For CC(C)(C)NC(=O)c1ccc(-c2nnc3ccc(NC(=O)C4CC4)cn23)cc1, the Potency was 9.44 µM (active). With CCn1cc(-c2ccncc2)cc1C(=O)NCc1cccc(OC)c1 the “activity change, negative = inhibition” value was -24.5%. With CC(C)(Oc1nn(CCOc2ccccc2)c2ccccc12)C(=O)NCc1cnccn1 the “activity change, negative = inhibition” value was -20.1% [at 43.1 µM]. In the case of CC1=C[C@@H](CNC(C)C)[C@H](C(C)C)C[C@H]1Cc1nnc(-c2ccc(C)cc2)o1, the Potency is reported as 13.7 µM (active). In the case of O=C(c1ccc(F)cc1)N1CCn2c(nnc2-c2ccccc2)C1, the “activity change, negative = inhibition” value is reported as 0% [at 43.1 µM]. In the case of CC(=O)N(C)C1=C(N2CCOCC2)C(=O)c2ccccc2C1=O, the Potency is reported as 0.842 µM (active). For O[C@H]1[C@H](NCC2CCCCC2)[C@H]2CO[C@H](O2)[C@@H]1N1CCC(Cc2ccccc2)CC1, the Potency was 1.37 µM (active). For Cc1nc2cc(F)ccc2n1C1CCN(C(=O)c2c(F)cccc2F)CC1, the Potency was 5.96 µM (active). With CCN(c1ccccc1)S(=O)(=O)c1c(-c2ccc(C)cc2)csc1C(=O)OC the “activity change, negative = inhibition” value was -3.17%. In the case of COc1ccc(CCNC(=O)c2cc3c(=O)n4cccc(C)c4nc3n(CC3CCCO3)c2=N)cc1 (stereo not given), the “activity change, negative = inhibition” value is reported as 12.4%. For CCOC(=O)C1=C(C)N=c2s/c(=C/c3ccc(OCC(=O)O)cc3)c(=O)n2C1c1cc(OC)c(OC)c(OC)c1 (stereo not given), the Potency was 1.88 µM (active). For O=C(c1ccc2c(c1)OCO2)N1CCC2(CC1)COc1ccccc1CN2, the Potency was 5.31 µM (active). For Cc1cc(Cl)c(S(=O)(=O)N2CCN(c3ccccn3)CC2)cc1OCC(=O)NC1CCCCC1, the Potency was 0.668 µM (active). For O=C(NCc1ccccn1)C1c2ccccc2C(=O)N(C2CCCC2)C12CCCCC2 (stereo not given), the “activity change, negative = inhibition” value was -27.1%. For N=c1ccn(Cc2c(Cl)cccc2Cl)cc1, the “activity change, negative = inhibition” value was -15.6%. In the case of Cc1cc(=O)n(CC(=O)Nc2ccccc2F)c(N2CCc3ccccc3C2)n1, the “activity change, negative = inhibition” value is reported as -14.7%. In the case of CC1(C)Cc2c(c(N3CCOCC3)nc3snc(Br)c23)CO1, the Potency is reported as 0.299 µM (active). With Cc1nnc([C@H]2CCN(Cc3c[nH]c4ccccc34)C2)o1 the “activity change, negative = inhibition” value was -16.6% [at 57.5 µM]. In the case of CCOC(=O)c1c(NC(=O)/C=C/c2ccc(OCC)cc2)sc2c1CCC2, the “activity change, negative = inhibition” value is reported as 1.45%. In the case of CCN1c2cc(C(=O)Nc3ccc4c(c3)CCC4)ccc2C(=O)N2CCCCC21 (stereo not given), the “activity change, negative = inhibition” value is reported as -10%. For O=C1C=C(c2cccc(CO)c2)C[C@@H](c2ccc(Cl)cc2)C1, the Potency was 3.76 µM (active). In the case of COc1ccc(NC(=O)c2nnn3c2CN(Cc2cccc(Cl)c2)C(=O)CC3)c(C)c1, the Potency is reported as 2.17 µM (active).
